From PubChem BioAssay
The entries come from a sample that favours hits as a whole.
FECH block: blocks human mitochondrial ferrochelatase activity; AID 1671448; purified FECH, Ni-mesoporphyrin absorbance 550 nm; calls only at 10 µM (by protocol); 20,000 compounds, 3.3% hits; P22830;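 active = enzyme reaction rate more than 3 SD below the solvent-only control wells on the same plate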;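 note: lower slope than DMSO wells means FECH inhibition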
Target sequence (P22830 whole entry, looked up): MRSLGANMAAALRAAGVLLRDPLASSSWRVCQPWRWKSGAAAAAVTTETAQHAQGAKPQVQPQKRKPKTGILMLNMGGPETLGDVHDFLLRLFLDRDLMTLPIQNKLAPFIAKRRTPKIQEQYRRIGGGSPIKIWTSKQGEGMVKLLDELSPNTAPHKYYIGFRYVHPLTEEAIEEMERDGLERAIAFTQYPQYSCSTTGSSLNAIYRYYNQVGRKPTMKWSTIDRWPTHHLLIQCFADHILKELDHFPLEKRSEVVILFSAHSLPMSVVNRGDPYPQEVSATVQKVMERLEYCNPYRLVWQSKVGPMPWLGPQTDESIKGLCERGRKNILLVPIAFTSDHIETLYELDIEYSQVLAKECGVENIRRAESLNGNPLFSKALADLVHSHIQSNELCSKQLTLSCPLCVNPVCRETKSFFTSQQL
* marks the source's active call; other numbers are inactive results.

Screening CC(C)CC(=O)Nc1nc2n(n1)C(c1ccccc1Cl)C=C(c1ccc(Cl)cc1)N2 (stereo unspecified) returned FECH block inactive.
Screening Cc1ccccc1Nc1cc(C(C)C)nc2nc(-c3cccnc3)nn12 returned FECH block inactive.
Cc1cccc(NCc2cc(=O)n3[nH]c(NCc4ccccc4Cl)nc3n2)c1C was read as FECH block inactive.
CCCc1cc(CNC(=O)CN(c2cccc(C)c2)S(C)(=O)=O)on1 was read as FECH block inactive.
CCOC(=O)c1ccc(NC(=O)CN2CCCN(Cc3ccc(C)cc3)S2(=O)=O)cc1 was read as FECH block inactive.
`Cc1ccc(N2C(=O)CCS2(=O)=O)cc1S(=O)(=O)Nc1ccccc1` gave FECH block active.
Screening C=C(C)COc1ccccc1C(=O)N(C)Cc1cc(C2CC2)n[nH]1 returned FECH block inactive.
COc1ccc(NC(=O)CN2CCCN(Cc3ccccc3)S2(=O)=O)c(OC)c1 was read as FECH block inactive.
For Cc1ccc(CNC(=O)c2nc3ccccc3n(C)c2=O)cc1 the results were FECH block active.
Screening Cc1cccc(-n2c(CN3CCN(S(=O)(=O)c4cccs4)CC3)nc3cccnc32)c1 returned FECH block inactive.
CCn1nc(C)c(NC(=O)CN2CCN(C(=O)C3CCCO3)CC2)c1C (stereo unspecified) was read as FECH block inactive.
COC(=O)C1CCN(S(=O)(=O)c2cc(N3C(=O)CCS3(=O)=O)ccc2C)CC1 was read as FECH block active.
For Cc1cccc(C)c1NC(=O)c1cccc(NC(=O)c2ccncc2F)c1 the results were FECH block inactive.
`CCN(CCNC(=O)C1CCCN(c2ncnc3c2nc2n3CCCCC2)C1)Cc1ccccc1` (stereo unspecified) gave FECH block inactive.
`COc1c(C)cc(C(=O)C2CCCN(Cc3cn[nH]c3C(=O)O)C2)cc1C` (stereo unspecified) gave FECH block inactive.
`O=C(CN1CCN(Cc2ccccc2)S1(=O)=O)Nc1cccc(Cl)c1` gave FECH block inactive.
For CCCc1nc2nc[nH]n2c(=O)c1NC(=O)Nc1ccc(Br)cc1 the results were FECH block inactive.
Cc1ccc(C2=CC(c3ccc(Cl)cc3)n3nc(NC(=O)c4ccco4)nc3N2)cc1 (stereo unspecified) was read as FECH block active.
Screening Cc1ccc(CN2CCN(CC(=O)Nc3ccccc3F)S2(=O)=O)cc1 returned FECH block inactive.
Screening Cc1ccc(Nc2nc(NCc3ccc(F)cc3)nc3c2cnn3-c2ccccc2)cc1C returned FECH block inactive.
`CCCc1nc2nc[nH]n2c(=O)c1NC(=O)Nc1cc(Cl)ccc1C` gave FECH block inactive.
COCCc1noc(CN2CCC(c3ccccc3C(=O)O)C2)n1 (stereo unspecified) was read as FECH block inactive.
`O=C(NC1CCCCC1)c1nc[nH]c1C(=O)NCc1ccccn1` gave FECH block active.
`COc1cc(OC)cc(C(=O)Nc2ccccc2Sc2c(C)c(C)nc3nc(-c4ccccc4)nn23)c1` gave FECH block inactive.
`CCOc1ccccc1NC(=O)CN1CCCN(Cc2ccc(OC)cc2)S1(=O)=O` gave FECH block inactive.
For CCOc1ccccc1-c1nc(Cn2c(=O)c3cnc(-c4ccncc4)nc3n(C)c2=O)c(C)o1 the results were FECH block inactive.
`CCc1nc(OCC(=O)NCc2ccc(F)cc2Cl)c2c(-c3ccc(F)cc3)noc2n1` gave FECH block inactive.
Screening CCOc1ccc(NC(=O)CN2CCCN(Cc3ccc(C)cc3)S2(=O)=O)cc1 returned FECH block active.
`O=C(C1CNCCN1C(=O)c1cccc2nccnc12)N1CCCC1` (stereo unspecified) gave FECH block inactive.
Screening O=C(CCC(=O)N1CCOC2(CNCCOC2)C1)NC1CCCC1 (stereo unspecified) returned FECH block inactive.
Screening O=C(NCCc1ccccc1)N1CCCCC1CCn1ccnc1 (stereo unspecified) returned FECH block inactive.
Cc1ccn2c(=O)cc(COc3cccc(NC(=O)COc4ccccc4Cl)c3)nc2c1 was read as FECH block inactive.
Screening CC(C)C(=O)Nc1nc2n(n1)C(c1ccc(Cl)cc1)C=C(c1ccccc1)N2 (stereo unspecified) returned FECH block inactive.
Screening Cc1ccc(C2=CC(c3ccc(Cl)cc3)n3nc(NC(=O)c4ccccc4)nc3N2)cc1 (stereo unspecified) returned FECH block active.
Cn1c(=O)n(Cc2ccccc2Cl)c(=O)c2cnc(-c3cccs3)nc21 was read as FECH block inactive.
`CCc1cc(Sc2ccccc2NC(=O)c2cccc(C)c2)n2ncnc2n1` gave FECH block inactive.
CCC(c1ccnn1C)N1Cc2ncccc2C1=O (stereo unspecified) was read as FECH block inactive.
For O=C(N[C@@H]1c2ccccc2C2(CCNCC2)[C@H]1O)c1ccc(Cl)s1 the results were FECH block inactive.
`O=c1c2c(nc3nc(CNc4ccc(Br)cc4)[nH]n13)CCC2` gave FECH block active.
CCc1[nH]c2c(CNc3cc(N4CCOCC4)ncn3)cc(C)cc2c1C was read as FECH block inactive.
